# In PubChem BioAssay (NCATS):
# Values joined by “and” are separate entries in the source; they are usually repeats but may differ in a detail not shown here. Equal entries are not always repeated. Inconclusive results are not listed. A call without a number means that no potency is given here. Active and inactive are the calls of the source. Unless noted, calls come from the whole dose curve; as a rule, active = well fitted curve in the direction sought with a large enough effect; inconclusive = small, poorly fitted or top-dose-only effect, or another doubt; inactive = no such curve, though single readings can be large; an effect the other way counts as inactive or inconclusive.
# How the values were obtained:
# [1] = Validation screen for small molecules that induce genotoxicity in human embryonic kidney (HEK293T) cells expressing luciferase-tagged ELG1 (AID 493106)
# Procedure, shortened: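 HEK293T cells expressing luciferase-tagged ELG1 were exposed to compound or DMSO vehicle for 16 hr at 37 °C, 5% CO2. Genotoxic stress raises ELG1 levels, so increased luciferase signal after ONE-Glo addition and 30 min at room temperature marks hits.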
# [2] = qHTS for Inhibitors of Cell Surface uPA Generation: Validation Assay (AID 493164);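 note: RAW 264.7 macrophage cells exposed to compound for 18 h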
# Procedure, shortened: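 RAW 264.7, 4000 cells/well, o/n plating; cpd 7-pt 1:5 dilution 2.45 nM–38.3 uM final; 18 h, 37 C/5% CO2; ATP-Lite, 5 s luminescence exposure.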
# [3] = target: Galactokinase (Homo sapiens) (UniProt P51570); assay: qHTS Validation Assay for Inhibitors of Human Galactokinase (GALK) (AID 493189)
# Sequence of Galactokinase (Homo sapiens) (P51570 whole entry, looked up): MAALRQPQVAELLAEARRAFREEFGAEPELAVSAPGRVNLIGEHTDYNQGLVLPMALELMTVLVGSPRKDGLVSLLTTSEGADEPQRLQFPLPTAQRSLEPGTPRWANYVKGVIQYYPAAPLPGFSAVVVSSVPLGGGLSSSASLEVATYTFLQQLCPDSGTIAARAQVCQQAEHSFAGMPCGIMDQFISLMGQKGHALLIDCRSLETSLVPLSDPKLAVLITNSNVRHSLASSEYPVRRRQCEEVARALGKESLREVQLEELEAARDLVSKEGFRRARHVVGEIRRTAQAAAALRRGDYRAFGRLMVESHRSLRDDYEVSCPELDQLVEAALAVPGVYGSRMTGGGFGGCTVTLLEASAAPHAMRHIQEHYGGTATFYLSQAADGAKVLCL
# Procedure, shortened: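 Luminescence from leftover ATP (Kinase-Glo Plus, 10 min) served as read-out after a 1 h room-temperature reaction of 5 nM GALK, 100 uM galactose and 35 uM ATP at pH8.0.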
# [4] = target: Peptidyl-prolyl cis-trans isomerase NIMA-interacting 1 (Homo sapiens) (UniProt Q13526); assay: qHTS Validation Assay to Find Inhibitors of Pin1 (AID 504536; active = well fitted inhibition curve with a large enough effect in the polarisation, with a control signal flat, not every such curve was filed as active; the % refers to the polarisation)
# Procedure, shortened: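 Fluorescence polarization competition: compounds (titration) displace HiFluor-488-labeled Pin1-1b peptide from Pin1 (0.3 uM final) in pH 7.5 HEPES buffer with DTT, 10 min at room temperature; %Activity normalized to no-enzyme wells, curves fitted.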
# [5] = target: Phosphoglycerate kinase, glycosomal (Trypanosoma brucei brucei) (UniProt P07378); assay: qHTS Validation Assay to Find Inhibitors of Phosphoglycerate Kinase (AID 504547)
# Sequence of Phosphoglycerate kinase, glycosomal (Trypanosoma brucei brucei) (P07378 whole entry, looked up): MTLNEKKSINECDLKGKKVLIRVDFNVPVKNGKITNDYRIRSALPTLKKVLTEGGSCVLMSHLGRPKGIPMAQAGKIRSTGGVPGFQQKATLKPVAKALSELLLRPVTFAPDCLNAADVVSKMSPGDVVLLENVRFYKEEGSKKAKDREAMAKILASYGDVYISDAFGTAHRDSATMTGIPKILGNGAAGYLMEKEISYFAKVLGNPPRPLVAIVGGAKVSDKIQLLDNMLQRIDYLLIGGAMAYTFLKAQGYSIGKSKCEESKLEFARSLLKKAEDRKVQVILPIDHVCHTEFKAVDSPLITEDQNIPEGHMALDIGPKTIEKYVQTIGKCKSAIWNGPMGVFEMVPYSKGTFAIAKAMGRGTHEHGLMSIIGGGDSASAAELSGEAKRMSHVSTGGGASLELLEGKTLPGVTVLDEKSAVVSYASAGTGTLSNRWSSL
# Procedure, shortened: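 Inhibition of the enzyme is judged by a Kinase-Glo Plus luminescent signal following a one-hour incubation at room temperature. Because 1,3-BPG is unstable, it is made in situ by GAPDH at 100nM final; no-PGK wells define the baseline.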
# [6] = target: phosphoglycerate mutase (Leishmania major) (UniProt Q4Q090); assay: qHTS Validation Assay to Find Inhibitors of Phosphoglycerate Mutase (AID 504548);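 note: end-point luminescence from Kinase-GloPlus after the PGAM reaction; series mostly up to about 58 µM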
# Sequence of phosphoglycerate mutase (Leishmania major) (Q4Q090 1-553): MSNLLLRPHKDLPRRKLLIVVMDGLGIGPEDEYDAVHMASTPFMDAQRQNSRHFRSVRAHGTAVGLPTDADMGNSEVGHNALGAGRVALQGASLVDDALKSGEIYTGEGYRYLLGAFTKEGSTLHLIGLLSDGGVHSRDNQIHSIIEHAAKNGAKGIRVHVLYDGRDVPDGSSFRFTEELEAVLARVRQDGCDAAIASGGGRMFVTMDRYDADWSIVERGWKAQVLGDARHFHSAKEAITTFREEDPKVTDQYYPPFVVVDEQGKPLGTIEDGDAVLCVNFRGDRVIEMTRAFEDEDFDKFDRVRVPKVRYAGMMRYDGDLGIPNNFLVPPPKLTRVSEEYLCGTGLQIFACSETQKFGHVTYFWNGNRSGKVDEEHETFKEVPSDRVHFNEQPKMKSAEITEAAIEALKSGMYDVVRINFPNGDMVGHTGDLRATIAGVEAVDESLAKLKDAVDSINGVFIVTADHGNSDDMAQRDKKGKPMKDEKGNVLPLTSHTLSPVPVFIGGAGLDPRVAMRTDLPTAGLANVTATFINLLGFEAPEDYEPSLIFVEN
# Procedure, shortened: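 L. major PGAM (1.25nM final) was added to substrate buffer and pinned compound, incubated 45 minutes at room temperature, then Kinase-GloPlus added; luminescence read after 10 minutes. Buffer: 100 mM TEA pH 7.6, 5 mM MgCl2, 0.01% Tween-20.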
# [7] = target: Ubiquitin carboxyl-terminal hydrolase 1 (Homo sapiens) (UniProt O94782); assay: Inhibitors of USP1/UAF1: Pilot qHTS (AID 504865);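 note: rhodamine fluorescence freed from ubiquitin-rhodamine substrate followed over time; top concentration of the series differs between compounds; nearly all actives have a fitted effect of over 35% in size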
# Sequence of Ubiquitin carboxyl-terminal hydrolase 1 (Homo sapiens) (O94782 whole entry, looked up): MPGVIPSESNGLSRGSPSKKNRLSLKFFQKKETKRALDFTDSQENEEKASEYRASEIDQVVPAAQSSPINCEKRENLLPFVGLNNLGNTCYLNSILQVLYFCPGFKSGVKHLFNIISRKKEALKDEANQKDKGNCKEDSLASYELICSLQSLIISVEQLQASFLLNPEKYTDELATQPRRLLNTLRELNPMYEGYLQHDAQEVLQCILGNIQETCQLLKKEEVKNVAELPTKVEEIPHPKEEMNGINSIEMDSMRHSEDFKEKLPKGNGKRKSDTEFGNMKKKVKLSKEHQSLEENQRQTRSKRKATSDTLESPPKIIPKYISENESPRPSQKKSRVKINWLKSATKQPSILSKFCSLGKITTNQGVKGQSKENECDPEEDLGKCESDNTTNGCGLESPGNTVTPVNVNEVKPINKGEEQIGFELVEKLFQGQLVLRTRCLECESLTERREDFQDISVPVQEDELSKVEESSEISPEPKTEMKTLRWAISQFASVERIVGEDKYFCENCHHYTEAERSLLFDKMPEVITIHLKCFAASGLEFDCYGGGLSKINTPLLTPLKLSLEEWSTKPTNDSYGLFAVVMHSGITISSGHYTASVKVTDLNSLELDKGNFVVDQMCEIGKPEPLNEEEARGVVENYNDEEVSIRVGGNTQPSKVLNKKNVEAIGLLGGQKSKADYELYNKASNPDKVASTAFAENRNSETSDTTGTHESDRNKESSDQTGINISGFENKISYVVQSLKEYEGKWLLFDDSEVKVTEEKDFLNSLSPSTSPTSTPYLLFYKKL
# Procedure, shortened: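 1nM USP1/UAF1 + cpd, 15 min RT; start w/ Ub-Rho 150nM final; kinetic FL 480/540 nm, 6 reads q60 s. Buffer 50mM HEPES pH 7.8, 0.5mM EDTA, 1mM TCEP, 0.01% Tween-20, 0.1 mg/ml BSA.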
# [8] = target: Glucocorticoid receptor (Homo sapiens) (UniProt P04150); assay: qHTS assay for small molecule agonists of glucocorticoid receptor signaling (AID 588532; active = well fitted curve in the direction sought with a large enough effect in the signal ratio, with a control signal flat; the % refers to the signal ratio); settings: HeLa MMTV-bla, beta-lactamase ratio, agonist, 18 h; stronger effect = higher value; percent of dexamethasone control, DMSO zero
# Procedure, shortened: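 Agonist-mode qHTS: GRE-driven beta-lactamase in HeLa cells exposed 18 h to titrated compounds (up to 92 uM), then CCF4 ratio read after 2 h at RT; Hill-fitted EC50, efficacy relative to 0.1 uM dexamethasone.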
# [9] = target: Thyrotropin-releasing hormone receptor (Homo sapiens) (UniProt P34981); assay: qHTS for Small Molecule Agonists and Allosteric Enhancers of Human TRH Receptor: Validation Screen for Agonists (AID 493127;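 active = calcium activation more than 3 SD above the typical response in the agonist read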;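 note: intracellular calcium rise by fluo-8 fluorescence before TRH EC20 addition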); settings: TRH receptor agonist cell assay; at 2 µM; stronger effect = higher value
# Sequence of Thyrotropin-releasing hormone receptor (Homo sapiens) (P34981 whole entry, looked up): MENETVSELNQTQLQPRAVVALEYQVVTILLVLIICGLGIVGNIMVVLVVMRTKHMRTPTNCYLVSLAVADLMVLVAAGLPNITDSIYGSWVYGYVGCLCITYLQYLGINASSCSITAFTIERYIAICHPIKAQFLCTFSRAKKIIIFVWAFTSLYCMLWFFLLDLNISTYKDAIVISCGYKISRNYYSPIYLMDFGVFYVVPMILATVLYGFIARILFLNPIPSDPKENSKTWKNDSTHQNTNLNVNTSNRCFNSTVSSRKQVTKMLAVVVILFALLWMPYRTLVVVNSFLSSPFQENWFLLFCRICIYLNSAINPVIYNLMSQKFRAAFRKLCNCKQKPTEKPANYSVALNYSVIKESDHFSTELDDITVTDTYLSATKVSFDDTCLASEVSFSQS
# Procedure, shortened: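 TRHR-expressing cells were plated overnight in serum-containing medium, then loaded with fluo-8 calcium dye at room temperature for 30 min–1.5 h. After a 10 s baseline, compound was pin-transferred and calcium fluorescence (ex 480/em 530) read kinetically for agonist response.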
# [10] = Nrf2 qHTS screen for inhibitors: Validation (AID 493153; active = well fitted inhibition curve with a large enough effect in the main read-out, with a control signal flat, not every such curve was filed as active); settings: Potency: luciferase luminescence; viability change: measured here: cytotoxicity max response
# Procedure, shortened: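 A549 cells carrying an ARE-driven firefly luciferase reporter, in 5% FBS OPTI-MEM, were treated with compounds in concentration-response for 18-24 h at 37°C. Viability was read by CellTiter-Fluor fluorescence, then Nrf2 activity by luciferase luminescence.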
# [11] = Validation screen for small molecules that induce DNA re-replication in SW480 colon adenocarcinoma cells (AID 504364)
# Procedure, shortened: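 SW480 cells seeded at 250 per well were exposed to compound or DMSO for 48 hr at 37 C, 5% CO2, then stained with Hoechst for 40 min. DNA content per nucleus was imaged (405 nm ex, 500-530 nm em).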
# [12] = qHTS for Inhibitors of ATXN expression: Validation (AID 588378); note: nearly all actives have a fitted effect of over 75% in size; note: potency is the fitted concentration of half-maximal effect
# Procedure, shortened: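 Cells: HEK293-ATXN2-FFLuc, phenol-red free DMEM, 2 h attachment. Compound pin-transfer, 24 h, 37 degrees C, 5% CO2. CellTiter-Fluor 30 min, Ex405/Em525; Bright-Glo 5 min, luminescence 2 s exposure.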
# [13] = target: DNA dC->dU-editing enzyme APOBEC-3G (Homo sapiens) (UniProt Q9HC16); assay: qHTS for inhibitors of Vif-A3G interactions: Validation (AID 588379)
# Sequence of DNA dC->dU-editing enzyme APOBEC-3G (Homo sapiens) (Q9HC16 whole entry, looked up): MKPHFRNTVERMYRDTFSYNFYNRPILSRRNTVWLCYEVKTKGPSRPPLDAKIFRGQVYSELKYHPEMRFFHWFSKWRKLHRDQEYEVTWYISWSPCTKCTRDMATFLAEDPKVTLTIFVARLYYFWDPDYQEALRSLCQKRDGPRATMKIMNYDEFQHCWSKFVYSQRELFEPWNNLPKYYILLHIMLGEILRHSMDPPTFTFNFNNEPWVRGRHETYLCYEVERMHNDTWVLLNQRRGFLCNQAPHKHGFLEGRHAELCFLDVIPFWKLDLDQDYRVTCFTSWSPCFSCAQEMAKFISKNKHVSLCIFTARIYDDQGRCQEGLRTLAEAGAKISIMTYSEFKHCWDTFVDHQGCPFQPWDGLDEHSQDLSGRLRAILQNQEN
# Procedure, shortened: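 HeLa cells stably expressing Vif and A3G-eYFP, 700 cells/well, incubated overnight at 37 deg C, then exposed to compound overnight at 37 deg C. Inhibition of Vif-mediated degradation read as increased yellow fluorescence (Ex 488/Em 500-530) by laser-scanning cytometry.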
# [14] = target: ATPase family AAA domain-containing protein 5 (Homo sapiens) (UniProt Q96QE3); assay: Validation screen for small molecules that inhibit ELG1-dependent DNA repair in human embryonic kidney (HEK293T) cells expressing luciferase-tagged ELG1 (AID 493107);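 note: cells co-treated with the DNA-damaging agent 5-fluorouridine alongside compound; series mostly up to about 46 µM; inhibitors lower the ELG1-luciferase luminescence signal; nearly all actives have a fitted effect of over 70% in size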
# Procedure, shortened: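 HEK293T cells expressing luciferase-tagged ELG1 were co-treated with 5-fluorouridine and compound or DMSO for 16 hr at 37 °C, 5% CO2. Luciferase activity was then read with ONE-Glo after 30 min at room temperature; suppressed signal indicates blocked ELG1 function.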
# [15] = qHTS for Inhibitors of ATXN expression: Validation of Cytotoxic Assay (AID 588349)
# Procedure, shortened: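 HEK293 cells were dosed with titrated compounds for 72 hr at 37 degrees C. Viability was read by CellTiter Glo luminescence, with intracellular ATP as the marker of cell survival.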
# [16] = target: Estrogen receptor (Homo sapiens) (UniProt P03372); assay: qHTS assay for small molecule agonists of estrogen receptor alpha signaling (AID 588514; calls by dose curve; note: nearly all actives have a fitted effect of over 70% in size)
# Sequence of Estrogen receptor (Homo sapiens) (P03372 whole entry, looked up): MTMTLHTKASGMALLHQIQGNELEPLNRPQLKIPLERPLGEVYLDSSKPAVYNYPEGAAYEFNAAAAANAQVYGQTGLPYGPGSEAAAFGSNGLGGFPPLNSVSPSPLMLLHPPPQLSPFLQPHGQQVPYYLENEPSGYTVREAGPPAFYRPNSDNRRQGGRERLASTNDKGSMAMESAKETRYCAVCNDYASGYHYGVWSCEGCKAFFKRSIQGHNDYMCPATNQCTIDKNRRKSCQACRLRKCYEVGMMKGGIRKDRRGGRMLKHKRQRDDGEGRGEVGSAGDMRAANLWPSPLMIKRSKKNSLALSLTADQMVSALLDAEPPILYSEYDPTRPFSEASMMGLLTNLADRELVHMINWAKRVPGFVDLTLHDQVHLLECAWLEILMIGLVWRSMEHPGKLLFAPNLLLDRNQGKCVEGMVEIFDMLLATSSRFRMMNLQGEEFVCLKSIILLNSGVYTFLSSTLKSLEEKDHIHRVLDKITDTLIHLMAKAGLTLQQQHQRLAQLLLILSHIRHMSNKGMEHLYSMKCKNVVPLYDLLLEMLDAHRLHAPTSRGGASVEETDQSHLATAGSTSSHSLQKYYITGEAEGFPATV
# Procedure, shortened: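 ER-alpha-UAS-bla GripTite HEK 293 cells in medium with 2% charcoal/dextran-treated FBS were treated with compound titrations at 37 C for 18 hrs; beta-lactamase reporter read by CCF4 fluorescence after 2 hrs at RT.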
# [17] = target: Androgen receptor (Homo sapiens) (UniProt P10275); assay: qHTS assay for small molecule agonists of androgen receptor signaling (AID 588515; active = well fitted curve in the direction sought with a large enough effect in the signal ratio, with a control signal flat; the % refers to the signal ratio); settings: AR-UAS-bla HEK293, beta-lactamase ratio, agonist 16 h; stronger effect = higher value
# Sequence of Androgen receptor (Homo sapiens) (P10275 whole entry, looked up): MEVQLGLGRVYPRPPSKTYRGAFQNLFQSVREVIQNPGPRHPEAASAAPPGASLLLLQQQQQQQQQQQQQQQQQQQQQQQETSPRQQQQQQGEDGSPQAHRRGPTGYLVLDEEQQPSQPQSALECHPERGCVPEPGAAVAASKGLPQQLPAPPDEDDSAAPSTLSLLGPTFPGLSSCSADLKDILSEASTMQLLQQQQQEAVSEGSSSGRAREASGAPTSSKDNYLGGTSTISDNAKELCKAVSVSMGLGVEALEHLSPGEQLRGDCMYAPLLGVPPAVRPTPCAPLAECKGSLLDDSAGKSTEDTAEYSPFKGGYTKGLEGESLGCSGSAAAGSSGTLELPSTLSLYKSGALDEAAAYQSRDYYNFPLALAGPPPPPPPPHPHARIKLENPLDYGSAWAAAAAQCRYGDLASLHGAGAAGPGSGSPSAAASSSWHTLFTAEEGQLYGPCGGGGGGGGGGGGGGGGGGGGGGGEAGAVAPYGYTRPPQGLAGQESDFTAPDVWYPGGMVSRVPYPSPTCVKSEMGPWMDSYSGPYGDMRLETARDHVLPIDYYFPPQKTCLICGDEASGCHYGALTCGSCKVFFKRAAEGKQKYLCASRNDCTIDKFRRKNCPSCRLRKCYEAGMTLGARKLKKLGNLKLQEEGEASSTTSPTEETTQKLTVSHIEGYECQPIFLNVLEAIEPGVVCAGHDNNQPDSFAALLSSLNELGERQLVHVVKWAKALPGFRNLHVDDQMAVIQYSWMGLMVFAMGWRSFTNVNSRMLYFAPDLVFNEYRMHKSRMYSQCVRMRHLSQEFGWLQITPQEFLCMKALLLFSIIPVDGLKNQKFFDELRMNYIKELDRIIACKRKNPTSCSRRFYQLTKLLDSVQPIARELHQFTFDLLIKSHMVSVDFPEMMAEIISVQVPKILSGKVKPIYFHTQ
# Procedure, shortened: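 EC50 and efficacy came from Hill fits of titrations (up to 92 uM) normalized to 30 nM R1881 as 100% and DMSO as 0%. Compound exposure was 16 h at 37 C on AR-UAS-bla HEK293 cells, with a 405/460/530 nm CCF4 fluorescence read.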
# [18] = target: Bile acid receptor (Homo sapiens) (UniProt Q96RI1); assay: qHTS assay for small molecule antagonists of farnesoid X receptor signaling (AID 588526; calls by dose curve)
# Sequence of Bile acid receptor (Homo sapiens) (Q96RI1 whole entry, looked up): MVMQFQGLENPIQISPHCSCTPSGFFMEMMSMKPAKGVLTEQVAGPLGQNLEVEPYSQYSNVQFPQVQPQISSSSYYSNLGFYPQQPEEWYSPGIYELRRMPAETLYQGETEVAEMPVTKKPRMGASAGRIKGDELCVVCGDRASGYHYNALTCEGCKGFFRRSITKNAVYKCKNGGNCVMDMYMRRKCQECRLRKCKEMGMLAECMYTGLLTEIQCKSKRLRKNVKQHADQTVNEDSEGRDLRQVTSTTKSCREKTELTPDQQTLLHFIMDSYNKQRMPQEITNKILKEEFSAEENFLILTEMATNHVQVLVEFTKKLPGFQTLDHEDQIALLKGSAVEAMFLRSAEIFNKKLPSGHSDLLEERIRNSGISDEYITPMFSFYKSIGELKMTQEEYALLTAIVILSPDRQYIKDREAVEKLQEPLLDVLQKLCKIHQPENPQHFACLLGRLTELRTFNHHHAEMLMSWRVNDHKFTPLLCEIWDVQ
# Procedure, shortened: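 Beta-lactamase reporter antagonist mode: HEK293T FXR-UAS-bla cells, titrated compound, CDCA stimulation, 16 h 37 C, CCF4 dye 2 h RT. Data normalized to CDCA 50 uM and DMSO; Hill-fit IC50.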
# [19] = qHTS assay for small molecule antagonists of peroxisome proliferator-activated receptor delta signaling (AID 588535); settings: HEK293T PPARd-UAS-bla, beta-lactamase FRET ratio, 18 h; 460 nm channel;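 note: cells co-treated with a PPAR-delta agonist as stimulator during compound exposure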
# Procedure, shortened: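 Cell-based beta-lactamase assay in antagonist mode: 4000 HEK293T PPAR-delta-UAS-bla cells per well, 5 hr preincubation then 18 hr compound incubation at 37 C. IC50 obtained by Hill equation fitting.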
compound,measurement,setting,value
O=C(Nc1ccc([N+](=O)[O-])cc1Cl)c1cc(Cl)ccc1O,Potency,[1],inactive
same,outcome,[2],inactive
same,Potency,[3],inactive
same,Potency,[4],inactive
same,Potency,[5],inactive
same,outcome,[6],inactive
same,Potency,[7],inactive
same,activation,[8],-5.17% (inactive)
CS(=O)(=O)CCNCc1ccc(-c2ccc3ncnc(Nc4ccc(OCc5cccc(F)c5)c(Cl)c4)c3c2)o1,Potency,[7],inactive
CNCCCC12CCC(c3ccccc31)c1ccccc12,Potency,[1],inactive
same,activation,[9],3.31% (inactive)
same,Potency,[10],inactive
same,viability change,[10],1.81%
same,outcome,[2],inactive
same,Potency,[3],inactive
same,Potency,[11],inactive
same,Potency,[4],inactive
same,Potency,[5],inactive
same,outcome,[6],inactive
same,Potency,[7],inactive
same,Potency,[12],15.8 µM (active)
same,outcome,[13],inactive
COc1cc2nc(N3CCN(C(=O)c4ccco4)CC3)nc(N)c2cc1OC,Potency,[10],inactive
same,viability change,[10],-4.77%
same,outcome,[2],inactive
same,Potency,[4],inactive
same,Potency,[5],inactive
same,outcome,[6],inactive
same,outcome,[13],inactive
CCCCc1oc2ccccc2c1C(=O)c1cc(I)c(OCCN(CC)CC)c(I)c1,Potency,[1],inactive
same,activation,[9],1.56% (inactive)
same,Potency,[10],inactive
same,viability change,[10],8.23%
same,Potency,[3],inactive
same,Potency,[11],inactive
same,Potency,[5],inactive
same,outcome,[6],inactive
COc1cc2c(c(OC)c1OC)-c1ccc(OC)c(=O)cc1[C@@H](NC(C)=O)CC2,Potency,[14],inactive
same,activation,[9],0% (inactive)
same,outcome,[2],inactive
same,Potency,[3],inactive
same,Potency,[4],inactive
same,Potency,[5],inactive
same,outcome,[6],inactive
same,outcome,[15],inactive
same,Potency,[12],inactive
same,outcome,[13],inactive
same,outcome,[16],inactive
same,activation,[17],-5.98% (inactive) and 0.799% (inactive) and 0.899% (inactive)
CC(C)C(=O)Nc1ccc([N+](=O)[O-])c(C(F)(F)F)c1,Potency,[14],inactive
same,activation,[9],-0.438% (inactive)
same,outcome,[2],inactive
same,Potency,[3],inactive
same,Potency,[11],inactive
same,Potency,[4],inactive
same,Potency,[5],inactive
same,outcome,[6],inactive
same,Potency,[7],inactive
same,outcome,[15],inactive
same,Potency,[18],inactive
CC(C)(C)C(=O)Oc1ccc(S(=O)(=O)Nc2ccccc2C(=O)NCC(=O)O)cc1,Potency,[7],inactive
Clc1ccc2nsnc2c1NC1=NCCN1,Potency,[1],inactive
same,Potency,[10],inactive
same,viability change,[10],-2.06%
same,outcome,[2],inactive
same,Potency,[4],inactive
same,Potency,[5],inactive
same,outcome,[6],inactive
same,Potency,[7],inactive
same,outcome,[15],inactive
O=C(CCCN1CCC(O)(c2ccc(Cl)cc2)CC1)c1ccc(F)cc1,Potency,[1],inactive
same,activation,[9],4.81% (inactive)
same,Potency,[10],inactive
same,viability change,[10],2.46%
same,outcome,[2],inactive
same,Potency,[3],inactive
same,Potency,[11],inactive
same,Potency,[4],inactive
same,Potency,[5],inactive
same,outcome,[6],inactive
same,Potency,[7],inactive
same,outcome,[15],inactive
same,outcome,[13],inactive
same,Potency,[18],inactive
same,activation,[8],-2.91% (inactive)
Cc1cn([C@H]2C[C@H](N=[N+]=[N-])[C@@H](CO)O2)c(=O)[nH]c1=O,Potency,[14],inactive
same,Potency,[10],inactive
same,viability change,[10],8.03%
same,outcome,[2],inactive
same,Potency,[5],inactive
same,outcome,[6],inactive
same,Potency,[7],inactive
same,outcome,[15],inactive
same,Potency,[12],inactive
same,outcome,[16],inactive
same,Potency,[18],inactive
same,activation,[8],-3.02% (inactive) and 6.31% (inactive)
same,max response,[19],16%
